“And” between values parts separate entries of the source, which are not always exact repeats. Equal values may be shown once. Among all 360,000 compounds or so, about 3,700 (1%) were called active. Inconclusive results (about 2%) are left out.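 How the source made its calls: active means normalized GFP-positive differentiation at or above the plate's own cutoff, the solvent-only control mean plus 3 SD; inconclusive means no clear call, values can overlap the other calls; inactive means the rest.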 What follows is part of a selection rich in actives, with near analogues and random picks from the rest.

For 44 molecules, GFP+ MAC1+ double positive, outcome and normalized GFP-positive differentiation results are on record in PubChem BioAssay AID624256 (NMMLSC, 2012).

This assay in a line: induction of myeloid progenitor differentiation, primary screen, cell-based, flow cytometry, MLPCN library (AID 624256).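 On GFP+ MAC1+ double positive: cells exposed to compound for four days before flow analysis.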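 On normalized GFP-positive differentiation: cells exposed to compound for four days before flow analysis; 0% = DMSO wells and 100% = fulvestrant positive control at 5 µM.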 The settings on record: ER-HoxA9 myeloid progenitors, lysozyme-GFP differentiation, at 10 µM; GFP+ MAC1+ double positive: measured here: differentiation confirmed by MAC1 staining, stronger effect = higher value; normalized GFP-positive differentiation: stronger effect = higher value. For orientation: In flow cytometry, cells or beads pass a laser one at a time.
Turning to `COC(=O)c1c(C)[nH]c(C(=O)/C=C/c2ccc(Cl)cc2)c1C`, the GFP+ MAC1+ double positive was 0.4% and the molecule was called inactive.
The like results for `CCN(CC)S(=O)(=O)c1cc(C(=O)Nc2cc(S(=O)(=O)N3CCOCC3)ccc2N2CCCC2)ccc1F` were, in that order, 0.3% and “inactive”.
Regarding `C/C(=N\NC(=O)c1ccc(CSc2nc(C)cc(C)n2)cc1)C1CCCCC1`, the GFP+ MAC1+ double positive was 1.3% and the normalized GFP-positive differentiation is 21.9% (active).
Take `COC(=O)C[C@H]1C=C[C@@H](NS(=O)(=O)c2ccc(C)cc2)[C@@H](CO)O1`: the GFP+ MAC1+ double positive is 2.1% and the outcome was inactive.
Regarding `Cc1ccc(S(=O)(=O)NCC(C)NS(C)(=O)=O)cc1` (stereo not drawn), the GFP+ MAC1+ double positive is 2% and the molecule was called inactive.
The like results for `O=[N+]([O-])c1ccc(CN2CC(N3CC=CC3)CS2(=O)=O)cc1` (stereo not drawn) were, in that order, 0.8% and “inactive”.
For `Cc1ccc(S(=O)(=O)N2[C@@H](Cc3ccccc3)CO[C@H]2CC(=O)OCc2ccccc2)cc1`, the GFP+ MAC1+ double positive amounted to 5.9% and the call was inactive.
Turning to `CSCCC(NS(=O)(=O)c1ccccc1F)C(=O)N1CC=C(c2ccccc2)CC1` (stereo not drawn), the GFP+ MAC1+ double positive came to 1.3% and the normalized GFP-positive differentiation was 63.9% (active).
With `CN=c1scc(-c2cc(OC)ccc2OC)n1/N=C/c1c(C)[nH]c2ccccc12`, the GFP+ MAC1+ double positive was found to be 1.2% and the molecule was classed as inactive.
Consider `O=C(CCC(=O)Nc1ccccc1)N/N=C/c1ccccc1F`, for which the GFP+ MAC1+ double positive was found to be 0.1% and the outcome was inactive.
`COc1ccc(C(=O)C(OP(=O)(OC)OC)c2ccccc2OC)cc1` (stereo not drawn): the GFP+ MAC1+ double positive turned out to be 2% and the call was inactive.
For the molecule `O=C(N/N=C/c1ccccc1O)C1CCCC1`, the GFP+ MAC1+ double positive came out at 0.3% and the result was inactive.
Regarding `N#C/C(=C/c1ccc(N2CCCCC2)o1)C(=O)NCCc1c[nH]c2ccccc12`, the GFP+ MAC1+ double positive is 3.1% and the normalized GFP-positive differentiation is 118% (active).
Regarding `CCCCCCCNC(=O)C1(CC2CC(c3cccc(Br)c3)=NO2)CCN(C(=O)c2cc(OCC)c(OCC)c(OCC)c2)CC1` (stereo not drawn), the GFP+ MAC1+ double positive was 7.1% and the normalized GFP-positive differentiation was 26.1% (active).
`CCN1CCCC1CNC(=O)c1cc2c(=O)n(C)c3ccccc3c2n1C` (stereo not drawn): the GFP+ MAC1+ double positive was found to be 0.5% and the molecule was classed as inactive.
With `CC1CN(Cc2ccccc2)C(=S)NC1=O` (stereo not drawn), the GFP+ MAC1+ double positive came out at 0.4% and the call was inactive.
`CC1(C(=O)NS(=O)(=O)Cc2cccc(Cl)c2)CCN1C(=O)Cc1ccccc1` (stereo not drawn): the GFP+ MAC1+ double positive amounted to 1.3% and the result was inactive.
Take `COc1ccc(C2C(C#N)=C(N)N(c3ncn[nH]3)C3=C2C(=O)CCC3)cc1` (stereo not drawn): the GFP+ MAC1+ double positive came out at 0.3% and the molecule was called inactive.
For `CCCc1cc(-c2n[nH]c(=S)n2Cc2ccccc2)cs1`, the GFP+ MAC1+ double positive is 5.8% and the molecule was called inactive.
The like results for `O=C(O)Cc1ccc(NCc2ccccc2Cl)cc1` were, in that order, 0.6% and “inactive”.
On to `COc1ccc(-c2nc3cc(C)ccn3c2NC2CCCCC2)cc1SC1CCCCC1`, for which the GFP+ MAC1+ double positive was 2.4% and 7.4%; the normalized GFP-positive differentiation is 300% (active) and 217% (active).
As to `Cc1ccc2nc(-c3ccco3)c(Cc3cccc(Cl)c3)n2c1`, the GFP+ MAC1+ double positive was 0.9% and the call was inactive.
On to `CCCCn1c(N)c(N(CCOC)C(=O)c2cccc(S(=O)(=O)N3CCCCC3)c2)c(=O)[nH]c1=O`, for which the GFP+ MAC1+ double positive was found to be 0.5% and the call was inactive.
The like results for `COC(=O)c1ccc2nc(-c3ccccc3)c(Cc3ccc(OC)cc3C)n2c1` were, in that order, 1.4% and “inactive”.
Consider `COCCCn1cc(CN2CC(N(C)C)CS2(=O)=O)nn1` (stereo not drawn), for which the GFP+ MAC1+ double positive is 0.8% and the call was inactive.
On to `COc1ccccc1C(=O)Nn1c(-c2cccs2)nc2ccccc2c1=O`, for which the GFP+ MAC1+ double positive was 0.5% and the call was inactive.
As to `Cc1nc2c(OCc3ccc(Cl)cc3Cl)cccn2c1N(C)CC1CC1`, the GFP+ MAC1+ double positive worked out at 0.6% and the call was inactive.
With `COc1ccc(-c2nc3cnccn3c2NC2CCCCC2)cc1-c1cccc(Cl)c1`, the GFP+ MAC1+ double positive was 2.8% and 1.8%; the outcome was inactive.
Take `CCN(CC)CCN(C)C(c1ccnc2ccccc12)c1nnnn1-c1ccc2c(c1)OCCO2` (stereo not drawn): the GFP+ MAC1+ double positive was 2.1% and the result was inactive.
As to `OCCC#Cc1ccc(N2C(c3ccsc3)=Cc3ccc(F)cc3C2c2c[nH]c3ccccc23)cc1` (stereo not drawn), the GFP+ MAC1+ double positive stood at 2% and the normalized GFP-positive differentiation was 16.8% (active).
As to `COc1cc(N=Cc2c(O)c3ccccc3oc2=O)c(OC)cc1Cl`, the GFP+ MAC1+ double positive was found to be 12% and the normalized GFP-positive differentiation is 239% (active).
On to `CSc1ccc(CN2CCC2(C)C(=O)NCc2ccccc2Br)cc1` (stereo not drawn), for which the GFP+ MAC1+ double positive worked out at 0.7% and the outcome was inactive.
Regarding `CC[n+]1cc(C)ccc1/C=C/c1ccc(N(C)C)cc1`, the GFP+ MAC1+ double positive was 14.3% and the normalized GFP-positive differentiation was 385% (active).
With `O=C(NC1CCCC1)C1c2ccccc2OCC(=O)N1CC(F)(F)F` (stereo not drawn), the GFP+ MAC1+ double positive stood at 0.5% and the outcome was inactive.
Turning to `CCc1c(C)sc(NC(=O)c2cccs2)c1C(N)=O`, the GFP+ MAC1+ double positive turned out to be 7.9% and the normalized GFP-positive differentiation was 14.1% (active).
Turning to `COc1ccc(CC(N)c2csc(NC(=O)Cc3ccccc3)n2)cc1` (stereo not drawn), the GFP+ MAC1+ double positive came out at 0.8% and the molecule was classed as inactive.
As for `CCc1nc2c(OCC(=O)C(C)(C)C)cccn2c1N(C)C(=O)c1ccccc1F`, the GFP+ MAC1+ double positive worked out at 0.3% and the call was inactive.
Turning to `CCCCC[C@@H]1C=C(C(=O)OCC)[C@H](c2ccccc2)N1S(=O)(=O)c1ccc(C)cc1`, the GFP+ MAC1+ double positive was determined as 0.5% and the result was inactive.
As for `CNC(=S)NNC(=O)c1oc2nc(-c3ccccc3)cc(-c3ccco3)c2c1N`, the GFP+ MAC1+ double positive came out at 2.3% and the call was inactive.
As to `Cc1ccc(CN2CC(N3CCC(Cc4ccccc4)CC3)CS2(=O)=O)cc1` (stereo not drawn), the GFP+ MAC1+ double positive was 1.6% and the result was inactive.
Regarding `CCCCc1c(-c2ccc(Cl)cc2)ncn1CCc1ccccc1OC`, the GFP+ MAC1+ double positive stood at 2.2% and the molecule was called inactive.
Consider `Cc1scc(C(=O)NNC(=S)NCc2ccccc2)c1C`, for which the GFP+ MAC1+ double positive stood at 0.2% and the molecule was classed as inactive.
For `O=C(Nc1ccccc1C(=O)N1CCCCCC1)c1ccccc1Cl` the same measures were 0.1% and “inactive”.
On to `Cc1nn(-c2cc(Cl)ccc2N)c(=O)c2ccccc12`, for which the GFP+ MAC1+ double positive amounted to 7.4% and the normalized GFP-positive differentiation is 51.3% (active).
